How the values were obtained:
[1] = target: T1, Inhibitor of nuclear factor kappa-B kinase subunit epsilon (Homo sapiens) (UniProt Q14164); settings: at 1 µM;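 also: reported values are averaged percent inhibition figures against human IKKε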
T1 sequence (whole entry): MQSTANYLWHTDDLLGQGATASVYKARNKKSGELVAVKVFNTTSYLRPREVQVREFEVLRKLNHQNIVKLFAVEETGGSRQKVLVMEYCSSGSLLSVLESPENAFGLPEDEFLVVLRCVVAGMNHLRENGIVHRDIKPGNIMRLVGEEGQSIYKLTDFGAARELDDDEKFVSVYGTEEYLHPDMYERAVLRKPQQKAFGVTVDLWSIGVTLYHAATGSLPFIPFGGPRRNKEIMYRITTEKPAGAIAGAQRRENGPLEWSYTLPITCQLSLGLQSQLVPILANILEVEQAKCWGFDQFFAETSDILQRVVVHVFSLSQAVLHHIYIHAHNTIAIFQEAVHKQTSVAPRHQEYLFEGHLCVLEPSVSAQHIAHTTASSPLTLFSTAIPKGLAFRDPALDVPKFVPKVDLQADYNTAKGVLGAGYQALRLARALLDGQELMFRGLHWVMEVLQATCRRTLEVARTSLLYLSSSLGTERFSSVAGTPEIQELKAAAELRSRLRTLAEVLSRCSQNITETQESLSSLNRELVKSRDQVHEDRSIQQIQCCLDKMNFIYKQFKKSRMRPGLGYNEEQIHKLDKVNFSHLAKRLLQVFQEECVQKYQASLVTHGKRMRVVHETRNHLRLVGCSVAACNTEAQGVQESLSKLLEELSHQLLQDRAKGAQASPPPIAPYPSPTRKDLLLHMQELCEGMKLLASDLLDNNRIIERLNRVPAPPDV

[2] = target: T2, Serine/threonine-protein kinase Nek1 (Homo sapiens) (UniProt Q96PY6); settings: at 0.1 µM
T2 sequence (whole entry): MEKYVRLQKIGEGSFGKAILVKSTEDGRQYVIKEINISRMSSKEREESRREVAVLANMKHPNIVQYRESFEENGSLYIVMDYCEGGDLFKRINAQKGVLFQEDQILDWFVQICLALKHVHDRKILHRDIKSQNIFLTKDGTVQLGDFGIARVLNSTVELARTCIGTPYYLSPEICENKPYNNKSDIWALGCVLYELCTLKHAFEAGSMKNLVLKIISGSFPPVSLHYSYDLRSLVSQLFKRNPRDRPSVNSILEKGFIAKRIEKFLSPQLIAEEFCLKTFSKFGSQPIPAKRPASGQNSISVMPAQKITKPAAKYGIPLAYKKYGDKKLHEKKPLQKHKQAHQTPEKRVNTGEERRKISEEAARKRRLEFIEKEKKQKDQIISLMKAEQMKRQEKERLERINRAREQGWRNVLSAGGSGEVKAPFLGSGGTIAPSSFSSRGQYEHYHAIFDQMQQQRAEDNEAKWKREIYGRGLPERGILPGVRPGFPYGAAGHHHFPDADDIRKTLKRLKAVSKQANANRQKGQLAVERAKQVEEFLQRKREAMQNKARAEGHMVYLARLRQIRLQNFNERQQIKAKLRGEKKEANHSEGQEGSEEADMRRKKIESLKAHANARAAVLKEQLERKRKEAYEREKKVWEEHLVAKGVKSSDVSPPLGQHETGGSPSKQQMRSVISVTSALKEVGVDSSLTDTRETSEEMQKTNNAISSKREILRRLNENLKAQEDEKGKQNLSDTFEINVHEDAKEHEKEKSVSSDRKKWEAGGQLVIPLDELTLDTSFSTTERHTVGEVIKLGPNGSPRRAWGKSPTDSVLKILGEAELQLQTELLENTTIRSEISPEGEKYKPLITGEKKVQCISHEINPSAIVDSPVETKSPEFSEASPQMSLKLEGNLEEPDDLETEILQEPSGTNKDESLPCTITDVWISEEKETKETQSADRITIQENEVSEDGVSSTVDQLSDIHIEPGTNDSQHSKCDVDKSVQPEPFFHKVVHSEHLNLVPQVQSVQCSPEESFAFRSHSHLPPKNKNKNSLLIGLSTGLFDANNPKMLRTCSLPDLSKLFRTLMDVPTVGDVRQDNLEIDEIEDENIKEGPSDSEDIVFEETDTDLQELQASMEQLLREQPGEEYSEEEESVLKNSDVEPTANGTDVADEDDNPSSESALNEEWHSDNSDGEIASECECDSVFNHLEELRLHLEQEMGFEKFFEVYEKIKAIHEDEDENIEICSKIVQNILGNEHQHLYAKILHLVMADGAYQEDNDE

[3] = target: T2, Serine/threonine-protein kinase Nek1 (Homo sapiens); settings: at 1 µM
[4] = target: T3, Serine/threonine-protein kinase Nek2 (Homo sapiens) (UniProt P51955); settings: at 0.1 µM
T3 sequence (whole entry): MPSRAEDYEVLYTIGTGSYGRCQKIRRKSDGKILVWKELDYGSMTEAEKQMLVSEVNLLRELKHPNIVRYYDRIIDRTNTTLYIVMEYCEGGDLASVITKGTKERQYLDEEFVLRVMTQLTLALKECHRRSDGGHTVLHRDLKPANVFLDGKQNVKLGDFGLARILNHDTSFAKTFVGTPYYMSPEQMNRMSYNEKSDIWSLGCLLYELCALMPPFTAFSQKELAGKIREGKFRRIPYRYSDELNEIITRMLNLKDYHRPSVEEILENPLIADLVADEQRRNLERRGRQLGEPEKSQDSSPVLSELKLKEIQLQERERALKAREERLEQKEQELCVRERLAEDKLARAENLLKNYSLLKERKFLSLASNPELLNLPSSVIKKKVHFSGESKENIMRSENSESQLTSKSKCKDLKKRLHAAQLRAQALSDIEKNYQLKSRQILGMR

[5] = target: T3, Serine/threonine-protein kinase Nek2 (Homo sapiens); settings: at 1 µM
[6] = target: Serine/threonine-protein kinase Nek6 (Homo sapiens) (UniProt Q9HC98); settings: at 0.1 µM
Sequence of Serine/threonine-protein kinase Nek6 (Homo sapiens) (Q9HC98 whole entry): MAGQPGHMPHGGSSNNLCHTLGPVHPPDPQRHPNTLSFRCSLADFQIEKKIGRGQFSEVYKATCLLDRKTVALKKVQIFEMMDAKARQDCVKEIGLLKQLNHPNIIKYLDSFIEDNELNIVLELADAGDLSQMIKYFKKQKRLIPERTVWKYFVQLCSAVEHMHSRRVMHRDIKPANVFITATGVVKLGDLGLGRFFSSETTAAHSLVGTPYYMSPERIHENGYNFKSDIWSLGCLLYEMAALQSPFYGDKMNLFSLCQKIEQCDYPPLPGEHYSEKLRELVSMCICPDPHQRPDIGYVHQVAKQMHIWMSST

[7] = target: Serine/threonine-protein kinase Nek6 (Homo sapiens) (UniProt Q9HC98); settings: at 1 µM
[8] = target: Serine/threonine-protein kinase Nek7 (Homo sapiens) (UniProt Q8TDX7); settings: at 0.1 µM
Sequence of Serine/threonine-protein kinase Nek7 (Homo sapiens) (Q8TDX7 whole entry, looked up): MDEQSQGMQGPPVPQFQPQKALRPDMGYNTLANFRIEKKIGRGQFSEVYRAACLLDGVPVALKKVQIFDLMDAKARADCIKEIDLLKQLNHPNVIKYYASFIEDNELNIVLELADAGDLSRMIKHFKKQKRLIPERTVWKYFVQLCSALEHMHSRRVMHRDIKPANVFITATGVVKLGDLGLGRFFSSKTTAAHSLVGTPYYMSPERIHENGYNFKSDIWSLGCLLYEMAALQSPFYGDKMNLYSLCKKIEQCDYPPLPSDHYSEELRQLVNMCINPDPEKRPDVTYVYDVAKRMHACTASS

[9] = target: Serine/threonine-protein kinase Nek7 (Homo sapiens) (UniProt Q8TDX7); settings: at 1 µM
[10] = target: T4, Serine/threonine-protein kinase Nek9 (Homo sapiens) (UniProt Q8TD19); settings: at 0.1 µM
T4 sequence (whole entry): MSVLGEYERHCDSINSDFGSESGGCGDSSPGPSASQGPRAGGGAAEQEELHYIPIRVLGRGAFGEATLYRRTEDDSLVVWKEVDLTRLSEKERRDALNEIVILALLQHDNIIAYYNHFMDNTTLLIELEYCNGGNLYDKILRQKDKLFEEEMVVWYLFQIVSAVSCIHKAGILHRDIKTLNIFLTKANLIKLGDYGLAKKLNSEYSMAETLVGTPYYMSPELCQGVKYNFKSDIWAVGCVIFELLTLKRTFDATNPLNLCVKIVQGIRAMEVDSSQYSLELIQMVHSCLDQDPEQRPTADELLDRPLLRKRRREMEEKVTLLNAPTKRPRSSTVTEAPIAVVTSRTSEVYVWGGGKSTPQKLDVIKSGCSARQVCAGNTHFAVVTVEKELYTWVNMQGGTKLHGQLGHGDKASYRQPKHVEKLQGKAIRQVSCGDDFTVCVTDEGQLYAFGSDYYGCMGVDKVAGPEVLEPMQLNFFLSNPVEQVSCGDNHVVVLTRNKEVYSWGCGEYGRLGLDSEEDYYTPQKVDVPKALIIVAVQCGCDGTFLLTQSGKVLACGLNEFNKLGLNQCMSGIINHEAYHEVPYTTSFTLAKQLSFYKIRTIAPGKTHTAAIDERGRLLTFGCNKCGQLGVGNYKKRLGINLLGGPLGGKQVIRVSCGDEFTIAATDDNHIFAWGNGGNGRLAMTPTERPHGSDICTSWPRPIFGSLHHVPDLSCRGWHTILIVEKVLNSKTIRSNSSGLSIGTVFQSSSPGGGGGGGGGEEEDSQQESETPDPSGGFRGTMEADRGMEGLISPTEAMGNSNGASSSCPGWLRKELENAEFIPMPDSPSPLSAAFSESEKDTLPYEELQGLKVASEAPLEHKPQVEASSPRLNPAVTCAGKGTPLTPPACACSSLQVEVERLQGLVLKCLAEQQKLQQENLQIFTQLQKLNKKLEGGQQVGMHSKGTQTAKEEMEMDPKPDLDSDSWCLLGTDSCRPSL

[11] = target: T4, Serine/threonine-protein kinase Nek9 (Homo sapiens); settings: at 1 µM
[12] = target: T5, Dual specificity protein kinase TTK (Homo sapiens) (UniProt P33981); settings: at 0.1 µM
T5 sequence (whole entry): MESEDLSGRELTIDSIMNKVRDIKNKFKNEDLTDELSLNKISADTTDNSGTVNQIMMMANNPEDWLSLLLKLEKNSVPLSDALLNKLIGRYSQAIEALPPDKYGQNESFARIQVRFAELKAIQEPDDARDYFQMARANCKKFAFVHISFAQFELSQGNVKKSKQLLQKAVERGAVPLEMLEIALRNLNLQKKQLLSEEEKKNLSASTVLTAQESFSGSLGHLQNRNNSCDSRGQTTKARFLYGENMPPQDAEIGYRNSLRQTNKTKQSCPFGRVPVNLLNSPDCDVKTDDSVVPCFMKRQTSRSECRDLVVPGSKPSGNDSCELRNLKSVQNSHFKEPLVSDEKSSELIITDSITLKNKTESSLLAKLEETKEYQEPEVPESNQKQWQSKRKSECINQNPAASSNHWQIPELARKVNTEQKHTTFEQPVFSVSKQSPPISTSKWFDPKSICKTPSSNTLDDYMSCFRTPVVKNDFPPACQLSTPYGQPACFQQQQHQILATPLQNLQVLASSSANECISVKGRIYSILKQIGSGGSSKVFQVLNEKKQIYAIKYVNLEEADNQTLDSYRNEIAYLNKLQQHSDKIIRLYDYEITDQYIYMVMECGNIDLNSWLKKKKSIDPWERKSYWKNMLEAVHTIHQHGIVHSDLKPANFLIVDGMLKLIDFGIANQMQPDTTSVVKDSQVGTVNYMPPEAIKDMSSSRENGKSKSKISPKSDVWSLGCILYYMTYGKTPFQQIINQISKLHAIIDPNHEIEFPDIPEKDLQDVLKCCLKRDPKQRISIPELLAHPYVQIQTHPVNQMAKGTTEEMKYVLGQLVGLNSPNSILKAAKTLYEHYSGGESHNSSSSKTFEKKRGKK

[13] = system: T6, Receptor-type tyrosine-protein kinase FLT3 (Homo sapiens), P36888 [D835Y]; settings: at 1 µM
T6 sequence (whole entry): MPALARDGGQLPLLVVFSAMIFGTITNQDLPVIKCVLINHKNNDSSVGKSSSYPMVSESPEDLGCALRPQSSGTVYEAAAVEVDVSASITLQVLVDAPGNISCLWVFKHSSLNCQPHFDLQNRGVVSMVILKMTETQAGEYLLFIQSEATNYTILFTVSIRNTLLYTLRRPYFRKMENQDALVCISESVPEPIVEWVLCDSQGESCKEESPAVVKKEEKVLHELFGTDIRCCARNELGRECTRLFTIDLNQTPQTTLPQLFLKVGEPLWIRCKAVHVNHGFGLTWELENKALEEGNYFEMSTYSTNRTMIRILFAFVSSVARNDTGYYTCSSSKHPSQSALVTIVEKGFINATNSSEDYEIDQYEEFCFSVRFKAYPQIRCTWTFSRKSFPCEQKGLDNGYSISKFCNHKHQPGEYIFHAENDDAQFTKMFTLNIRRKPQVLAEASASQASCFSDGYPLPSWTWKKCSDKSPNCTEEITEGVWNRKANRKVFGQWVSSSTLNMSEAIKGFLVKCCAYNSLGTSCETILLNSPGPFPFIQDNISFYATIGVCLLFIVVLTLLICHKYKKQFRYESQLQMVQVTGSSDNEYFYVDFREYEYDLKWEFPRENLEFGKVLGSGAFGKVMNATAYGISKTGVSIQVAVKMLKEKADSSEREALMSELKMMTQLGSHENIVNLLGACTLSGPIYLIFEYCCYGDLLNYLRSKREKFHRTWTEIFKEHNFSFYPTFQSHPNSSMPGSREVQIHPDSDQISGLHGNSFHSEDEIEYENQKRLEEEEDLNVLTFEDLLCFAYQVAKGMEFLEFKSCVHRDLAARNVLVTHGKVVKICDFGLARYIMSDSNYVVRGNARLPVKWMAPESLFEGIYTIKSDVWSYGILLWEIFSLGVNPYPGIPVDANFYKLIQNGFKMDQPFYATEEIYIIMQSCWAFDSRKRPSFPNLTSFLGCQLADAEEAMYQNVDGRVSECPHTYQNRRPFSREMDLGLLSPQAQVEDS

[14] = target: Vascular endothelial growth factor receptor 3 (Homo sapiens) (UniProt P35916); settings: at 0.1 µM
Sequence of Vascular endothelial growth factor receptor 3 (Homo sapiens) (P35916 whole entry): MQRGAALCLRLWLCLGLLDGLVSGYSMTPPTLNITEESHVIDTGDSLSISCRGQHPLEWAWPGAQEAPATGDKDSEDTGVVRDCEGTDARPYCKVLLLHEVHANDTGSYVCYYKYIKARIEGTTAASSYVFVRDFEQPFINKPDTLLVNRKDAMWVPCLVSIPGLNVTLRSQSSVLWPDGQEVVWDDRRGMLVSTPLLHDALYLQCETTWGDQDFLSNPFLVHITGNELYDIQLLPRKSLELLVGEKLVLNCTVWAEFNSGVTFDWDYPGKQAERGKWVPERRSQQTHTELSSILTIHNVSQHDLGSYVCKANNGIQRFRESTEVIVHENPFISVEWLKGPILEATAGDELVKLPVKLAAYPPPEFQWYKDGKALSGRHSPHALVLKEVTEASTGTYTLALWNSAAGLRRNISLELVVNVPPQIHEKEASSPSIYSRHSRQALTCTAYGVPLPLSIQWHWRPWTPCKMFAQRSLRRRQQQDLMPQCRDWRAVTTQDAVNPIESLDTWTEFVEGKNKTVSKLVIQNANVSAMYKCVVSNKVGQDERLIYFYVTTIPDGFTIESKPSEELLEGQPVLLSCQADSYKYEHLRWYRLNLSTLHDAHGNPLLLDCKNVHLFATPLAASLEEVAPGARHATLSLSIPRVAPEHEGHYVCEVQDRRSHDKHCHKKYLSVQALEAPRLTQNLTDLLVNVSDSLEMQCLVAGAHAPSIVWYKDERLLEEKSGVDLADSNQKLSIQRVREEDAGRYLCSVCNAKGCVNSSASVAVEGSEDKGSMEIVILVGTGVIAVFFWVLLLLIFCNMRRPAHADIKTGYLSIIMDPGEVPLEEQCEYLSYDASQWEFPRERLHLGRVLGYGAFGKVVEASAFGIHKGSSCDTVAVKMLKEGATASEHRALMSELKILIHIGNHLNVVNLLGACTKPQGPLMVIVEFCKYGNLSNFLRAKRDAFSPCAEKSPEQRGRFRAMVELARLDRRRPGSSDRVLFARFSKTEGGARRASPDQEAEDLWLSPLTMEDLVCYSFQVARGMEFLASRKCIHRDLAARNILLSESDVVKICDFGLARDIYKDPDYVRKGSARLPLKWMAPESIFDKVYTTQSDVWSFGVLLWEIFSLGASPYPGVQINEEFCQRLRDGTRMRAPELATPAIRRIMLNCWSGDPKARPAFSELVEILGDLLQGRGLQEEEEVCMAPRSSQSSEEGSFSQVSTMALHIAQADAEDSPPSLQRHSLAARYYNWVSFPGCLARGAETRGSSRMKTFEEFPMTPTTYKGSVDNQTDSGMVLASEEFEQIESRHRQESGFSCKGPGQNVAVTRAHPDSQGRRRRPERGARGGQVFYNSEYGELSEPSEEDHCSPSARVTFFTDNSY

[15] = target: Vascular endothelial growth factor receptor 3 (Homo sapiens) (UniProt P35916); settings: at 1 µM
[16] = target: Macrophage colony-stimulating factor 1 receptor (Homo sapiens) (UniProt P07333); settings: at 0.1 µM
Sequence of Macrophage colony-stimulating factor 1 receptor (Homo sapiens) (P07333 whole entry): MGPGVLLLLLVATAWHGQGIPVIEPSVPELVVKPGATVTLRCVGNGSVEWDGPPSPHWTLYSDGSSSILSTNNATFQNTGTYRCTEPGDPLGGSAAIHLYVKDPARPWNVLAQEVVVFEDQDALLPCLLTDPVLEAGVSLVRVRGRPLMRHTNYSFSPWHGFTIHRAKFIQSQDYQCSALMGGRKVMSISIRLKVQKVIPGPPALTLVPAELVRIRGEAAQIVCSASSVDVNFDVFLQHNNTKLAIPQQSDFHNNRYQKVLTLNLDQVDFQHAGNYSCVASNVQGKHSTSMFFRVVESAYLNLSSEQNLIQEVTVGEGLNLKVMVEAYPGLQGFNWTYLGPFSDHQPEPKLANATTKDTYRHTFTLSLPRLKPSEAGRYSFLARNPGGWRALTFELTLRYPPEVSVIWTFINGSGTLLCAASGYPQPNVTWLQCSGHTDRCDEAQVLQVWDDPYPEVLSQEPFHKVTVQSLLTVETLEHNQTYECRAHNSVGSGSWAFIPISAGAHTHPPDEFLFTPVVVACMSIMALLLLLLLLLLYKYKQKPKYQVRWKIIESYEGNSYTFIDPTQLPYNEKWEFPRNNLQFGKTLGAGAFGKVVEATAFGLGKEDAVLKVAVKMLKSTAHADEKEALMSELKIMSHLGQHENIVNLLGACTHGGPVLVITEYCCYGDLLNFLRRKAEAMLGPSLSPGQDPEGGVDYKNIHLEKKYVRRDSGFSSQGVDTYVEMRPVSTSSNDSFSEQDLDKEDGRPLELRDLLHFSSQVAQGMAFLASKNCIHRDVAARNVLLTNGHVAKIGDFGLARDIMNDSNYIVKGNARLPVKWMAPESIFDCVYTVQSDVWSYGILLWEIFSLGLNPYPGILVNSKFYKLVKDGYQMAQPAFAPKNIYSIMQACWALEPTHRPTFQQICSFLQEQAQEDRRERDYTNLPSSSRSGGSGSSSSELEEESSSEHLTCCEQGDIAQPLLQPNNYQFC

[17] = target: Macrophage colony-stimulating factor 1 receptor (Homo sapiens) (UniProt P07333); settings: at 1 µM
[18] = target: Tyrosine-protein kinase Fyn (Homo sapiens) (UniProt P06241); settings: at 0.1 µM
Sequence of Tyrosine-protein kinase Fyn (Homo sapiens) (P06241 2-537 limits assumed): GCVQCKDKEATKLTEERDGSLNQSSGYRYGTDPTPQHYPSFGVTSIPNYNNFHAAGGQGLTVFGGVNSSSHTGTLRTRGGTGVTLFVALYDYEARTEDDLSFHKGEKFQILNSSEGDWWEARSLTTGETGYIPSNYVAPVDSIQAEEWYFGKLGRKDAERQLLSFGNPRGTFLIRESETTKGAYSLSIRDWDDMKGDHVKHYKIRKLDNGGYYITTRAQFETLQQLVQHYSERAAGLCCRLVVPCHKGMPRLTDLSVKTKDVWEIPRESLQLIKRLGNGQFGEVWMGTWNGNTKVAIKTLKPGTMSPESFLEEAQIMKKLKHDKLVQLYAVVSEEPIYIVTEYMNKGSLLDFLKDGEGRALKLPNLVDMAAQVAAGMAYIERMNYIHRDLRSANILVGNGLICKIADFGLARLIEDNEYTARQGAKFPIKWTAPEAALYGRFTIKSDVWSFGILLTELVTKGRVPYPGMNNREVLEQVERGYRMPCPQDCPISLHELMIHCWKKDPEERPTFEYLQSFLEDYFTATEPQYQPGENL

[19] = target: Serine/threonine-protein kinase PLK1 (Homo sapiens) (UniProt P53350); settings: at 0.1 µM
Sequence of Serine/threonine-protein kinase PLK1 (Homo sapiens) (P53350 whole entry): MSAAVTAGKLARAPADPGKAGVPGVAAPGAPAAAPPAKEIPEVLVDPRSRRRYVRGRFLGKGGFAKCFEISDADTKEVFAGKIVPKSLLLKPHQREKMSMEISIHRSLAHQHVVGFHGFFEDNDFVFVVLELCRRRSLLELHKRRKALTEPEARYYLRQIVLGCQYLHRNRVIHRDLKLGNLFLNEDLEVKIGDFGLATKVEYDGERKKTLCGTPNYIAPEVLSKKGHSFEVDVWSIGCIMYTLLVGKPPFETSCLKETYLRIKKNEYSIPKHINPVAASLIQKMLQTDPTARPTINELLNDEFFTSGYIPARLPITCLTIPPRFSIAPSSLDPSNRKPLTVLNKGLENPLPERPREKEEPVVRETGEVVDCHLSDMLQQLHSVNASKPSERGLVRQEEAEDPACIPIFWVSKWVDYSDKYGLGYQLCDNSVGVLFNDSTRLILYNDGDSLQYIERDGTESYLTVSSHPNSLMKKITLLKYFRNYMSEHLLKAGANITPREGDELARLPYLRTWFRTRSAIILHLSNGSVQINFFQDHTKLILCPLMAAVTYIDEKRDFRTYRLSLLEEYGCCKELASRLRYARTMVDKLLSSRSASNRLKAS

[20] = target: Serine/threonine-protein kinase PLK1 (Homo sapiens) (UniProt P53350); settings: at 1 µM

## COc1cc(Nc2ncc3c(C)nc(-c4cccc(C(F)(F)F)c4)n3n2)cc(OC)c1OC
[1]
  inhibition: 18.9%
[2]
  inhibition: 4.76%
[3]
  inhibition: 21.8%
[4]
  inhibition: 7.77%
[5]
  inhibition: 37.5%
[6]
  inhibition: 4.4%
[7]
  inhibition: 9.1%
[8]
  inhibition: 5.91%
[9]
  inhibition: 10.5%
[10]
  inhibition: 54.9%
[11]
  inhibition: 86.1%
[12]
  inhibition: 8.36%
[13]
  inhibition: 35.8%
[14]
  inhibition: -1.5%
[15]
  inhibition: 2.6%
[16]
  inhibition: 32.9%
[17]
  inhibition: 79.8%
[18]
  inhibition: 6.79%

## COc1cccc(-n2cnc3c(N/N=C/c4ccncc4)ncnc32)c1
[1]
  inhibition: 4.51%
[2]
  inhibition: 0%
[3]
  inhibition: 9.07%
[4]
  inhibition: -1.74%
[5]
  inhibition: -1.3%
[6]
  inhibition: 2.37%
[7]
  inhibition: 2.69%
[8]
  inhibition: -0.81%
[9]
  inhibition: -2.76%
[10]
  inhibition: 0.98%
[11]
  inhibition: 5.21%
[19]
  inhibition: -1.9%
[20]
  inhibition: -0.54%
[12]
  inhibition: 0.25%
[13]
  inhibition: 9.6%
[15]
  inhibition: -4.88%
[16]
  inhibition: 4.43%
[17]
  inhibition: 24.9%
[18]
  inhibition: -0.06%

Reference: ChEMBL document CHEMBL1961873, “Compounds: GSK PKIS; Assays: Nanosyn kinase panel” (2012)
